Laboratory results from PubChem BioAssay (Tox21).
Inconclusive results are not listed. Active and inactive are the calls of the source. The call rests on the fitted dose curve; in most records, active means well fitted curve in the direction sought with a large enough effect in the repeat runs; inconclusive means weak or mixed curves; inactive means no such curve, though single readings can be large; an effect the other way counts as inactive or inconclusive.

Experiments:
[1] = qHTS assay to identify small molecule antagonists of the retinoid acid receptor (RAR) signaling pathway - cell viability counter screen (AID 1159551); further: nearly all actives have a fitted effect of over 35% in size
Outline: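 ATP-based viability, C3RL4 cells, 6 h at 37 C with 1 uM final retinol co-added after compound; luminescence read 30 min post CellTiter-Glo, RT.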

[2] = qHTS assay to identify small molecule antagonists of the retinoic acid receptor (RAR) signaling pathway (AID 1159552; further: nearly all actives have a fitted effect of over 50% in size; further: potency means the concentration at half of the fitted maximal effect)
Outline: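 C3RL4 RARE-luc cells, overnight plating; retinol 1 uM final added right after compound; 6 hr 37 C; luciferase read at 30 min RT.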

[3] = qHTS assay to identify small molecule agonists of the retinoic acid receptor (RAR) signaling pathway (AID 1159553); further: potency means the concentration at half of the fitted maximal effect
Outline: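 Quantitative high-throughput format: the Tox21 10K library was tested on C3RL4 RARE-luciferase cells for 6 hr at 37 C and 5% CO2, with luminescence measured after a 30 min room-temperature reagent step.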

[4] = qHTS assay to identify small molecule antagonists of the estrogen related receptor (ERR) signaling pathway from Tox21 library - cell viability counter screen (AID 1224834); further: nearly all actives have a fitted effect of over 30% in size; further: potency means the concentration at half of the fitted maximal effect
Outline: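 Compounds in DMSO were pinned onto ERR cells that had been incubated for 6 h, and the plates were held at 37 C for 17.5 h. CellTiter-Fluor reagent was then added and fluorescence was measured after 30 min.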
On the % scale 0 is the no-effect control and ±100 the full control effect.

CCOC(=O)C1=NOC(c2ccccc2)(c2ccccc2)C1
inactive: outcome [1] | Potency [2] | Potency [3] | Potency [4]

COc1cc2c(cc1OC)-c1cc3ccc(OC)c(OC)c3c[n+]1CC2
inactive: outcome [1]

Cc1c(N)c(=O)n(-c2ccccc2)n1C
inactive: outcome [1] | Potency [2] | Potency [3] | Potency [4]

O=C(c1ccccc1O)c1ccccc1O
inactive: outcome [1] | Potency [2] | Potency [3]

CCC1C(=O)OCC1Cc1cncn1C (stereo not drawn)
inactive: outcome [1] | Potency [2] | Potency [3]

CCN[C@@H]1C[C@H](N)[C@@H](OC2OC(CN)=CCC2N)[C@H](O)[C@H]1O[C@H]1OC[C@](C)(O)[C@H](NC)[C@H]1O (stereo partly drawn)
inactive: activity change, negative = cytotoxicity [1] 2.69% [at 0.349 µM] | activity, negative = inhibition [2] 11.8% [at 0.349 µM] | activation [3] 1.16% [at 0.756 µM] | viability change, negative = cytotoxic [4] 5.78% [at 0.349 µM]

COC(=O)C1=C(C)NC(C)=C(C(=O)OC(C)C)C1c1cccc2nonc12 (stereo not drawn)
inactive: outcome [1] | Potency [3]
active: Potency [2] 21.1 µM

c1ccc(CCc2ccccc2)cc1
inactive: outcome [1] | Potency [2] | Potency [3] | Potency [4]

Cc1ccc(C(=O)c2ccccc2)cc1
inactive: outcome [1] | Potency [2] | Potency [4]

O=C1NC(=O)C2CC=CCC12 (stereo not drawn)
inactive: outcome [1] | Potency [2] | Potency [3] | Potency [4]

CC(CC=O)CC(C)(C)C (stereo not drawn)
inactive: outcome [1] | Potency [2] | Potency [4]

CC(=O)Nc1ccc(OCC(O)CNC(C)C)cc1 (stereo not drawn)
inactive: outcome [1] | Potency [2] | Potency [4]

CCCCCCCCN1CCCC1=O
inactive: outcome [1] | Potency [2] | Potency [4]

CCNS(=O)(=O)c1ccc(C)cc1
inactive: outcome [1] | Potency [2] | Potency [3] | Potency [4]

CC1OC1C1CCC2(C)OC2C1 (stereo not drawn)
inactive: outcome [1] | Potency [2] | Potency [4]

CC(C)COC(=O)c1ccc(N)cc1
active: Potency [3] 18.8 µM
inactive: outcome [1] | Potency [2] | Potency [4]

Nc1ccccn1
inactive: outcome [1] | Potency [2] | Potency [3] | Potency [4]

CC(N)C12CC3CC(CC(C3)C1)C2 (stereo not drawn)
inactive: outcome [1] | Potency [2] | Potency [3] | Potency [4]

NC(N)=NCCN1CCCCCCC1
inactive: activity change, negative = cytotoxicity [1] -0.855% [at 0.349 µM] | activity, negative = inhibition [2] 16.3% [at 0.349 µM] | activation [3] 0.885% [at 0.756 µM] | viability change, negative = cytotoxic [4] 1.48% [at 0.349 µM]

CC1CCC(CO)CC1 (stereo not drawn)
inactive: outcome [1] | Potency [2] | Potency [4]

CC(C)c1ccc2ncccc2c1
inactive: outcome [1] | Potency [2] | Potency [4]

O=C1CCCCCCCCCCCCCCO1
inactive: outcome [1] | Potency [2] | Potency [3] | Potency [4]

COCCOC[C@H](CC1(C(=O)NC2CCC(C(=O)O)CC2)CCCC1)C(=O)Oc1ccc2c(c1)CCC2 (stereo partly drawn)
inactive: outcome [1] | Potency [2] | Potency [3]

O=S(=O)(O)c1cccc(S(=O)(=O)O)c1
inactive: outcome [1] | Potency [2] | Potency [4]

CN(C)CCCCCCN(C)C
inactive: outcome [1] | Potency [2] | Potency [3] | Potency [4]

CCC(C)(CN(C)C)OC(=O)c1ccccc1 (stereo not drawn)
inactive: outcome [1] | Potency [2] | Potency [3] | Potency [4]

C=C[Si](OC(C)=O)(OC(C)=O)OC(C)=O
inactive: outcome [1] | Potency [2] | Potency [4]

COC(=O)Nc1ccc(Cl)c(Cl)c1
inactive: outcome [1] | Potency [2] | Potency [3] | Potency [4]

C[C@H]1[C@H](NC(=O)/C(=N/OC(C)(C)C(=O)O)c2csc(N)n2)C(=O)N1S(=O)(=O)O (stereo in doubt)
inactive: outcome [1] | Potency [2] | Potency [3] | Potency [4]

C=CC(=O)OCCCl
inactive: outcome [1] | Potency [2] | Potency [3] | Potency [4]

CCN1CCOCC1
inactive: outcome [1] | Potency [2] | Potency [3] | Potency [4]

CNC(=O)Nc1ccc(Cl)c(Cl)c1
inactive: outcome [1] | Potency [2] | Potency [4]

CN1CCN(c2cc3c(nn2)Oc2ccccc2N3C)CC1
active: Potency [3] 5.8 µM
inactive: activity change, negative = cytotoxicity [1] 0.0499% [at 19 µM] | activity, negative = inhibition [2] 162% [at 19 µM] | viability change, negative = cytotoxic [4] 4.08% [at 19 µM]

CO[C@@]1(NC(=O)C(C(=O)O)c2ccc(O)cc2)C(=O)N2C(C(=O)O)=C(CSc3nnnn3C)CO[C@@H]21 (stereo partly drawn)
inactive: outcome [1] | Potency [2] | Potency [3] | Potency [4]

CC1=NN(c2cc(S(=O)(=O)O)ccc2Cl)C(=O)C1N=Nc1ccccc1 (stereo not drawn)
inactive: outcome [1] | Potency [2]
active: Potency [3] 68.6 µM | Potency [4] 48.6 µM

CC12CCC(C(=O)C1=O)C2(C)C (stereo not drawn)
inactive: outcome [1] | Potency [2] | Potency [3] | Potency [4]

O=C1c2ccccc2C(=O)c2cc(O)ccc21
active: Potency [3] 17.2 µM
inactive: outcome [1] | Potency [2]

O=Cc1cccc(Br)c1
inactive: outcome [1] | Potency [2] | Potency [4]

CC(=O)c1cnccn1
inactive: outcome [1] | Potency [2] | Potency [4]

Nc1ccn([C@@H]2O[C@H](CO)[C@@H](O)C2O)c(=O)n1 (stereo partly drawn)
inactive: outcome [1] | Potency [3] | Potency [4]

CCCCOCCOC(=O)CCCCCCCCC(=O)OCCOCCCC
inactive: outcome [1] | Potency [2] | Potency [4]

FB(F)F
inactive: outcome [1] | Potency [3] | Potency [4]

O=C(O)CC(C(=O)O)S(=O)(=O)O (stereo not drawn)
inactive: outcome [1] | Potency [2] | Potency [4]
